Assay [1] has as its target Nuclear respiratory factor 1 (Homo sapiens) (UniProt Q16656). The experiment in a line: ATG_NRF1_CIS: Attagene CIS-FACTORIAL HepG2 Assay for human Nuclear Respiratory Factor 1 (NRF1) Orphan Gene (AID 2282987). Particulars: HepG2 NRF1 cis-element reporter, Attagene multiplex; actives raise or lower the signal. In a few lines:
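Transcriptional reporter readout, one component of a 52-endpoint multiplexed HepG2 panel. Exposure 24 h; mRNA detected via RT-PCR and fluorescent capillary electrophoresis; fitting in both directions against DMSO.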

The nature of assay [2]: ATG_NFI_CIS: Attagene CIS-FACTORIAL HepG2 Assay for human Nuclear Factor I (NFI) (AID 2282989). To be noted: HepG2 cis-regulatory reporter, NFI response element transcription; actives raise or lower the signal. In a few lines:
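Cells: human liver HepG2, transiently transfected with promoter-regulated reporter transcription units. Exposure 24 h. Detection: fluorescent RT-PCR products separated by capillary electrophoresis, normalised to DMSO negative control.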

The target of assay [3] is Myc proto-oncogene protein (Homo sapiens) (UniProt P01106). In words: ATG_Myc_CIS: Attagene CIS-FACTORIAL HepG2 Assay for human Myelocytomatosis (Myc) Proto-Oncogene Transcription Factor (AID 2282990). To be noted: HepG2, Attagene cis-reporter transcription factor activity; actives raise or lower the signal. In a few lines:
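Multiplexed cis-reporter transcription in HepG2 cells after 24 h chemical treatment. Reporter mRNA measured by RT-PCR and capillary electrophoresis fluorescence; activity fitted bidirectionally against DMSO control.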

Assay [4] is described as follows: ATG_NRF2_ARE_CIS: Attagene CIS-FACTORIAL HepG2 Assay for human Nuclear Factor Erythroid 2 Related Factor 2 (NFR2) response to Antioxidant Response Elements (ARE) (AID 2282992). Particulars: HepG2 Attagene ARE/NRF2 reporter, transcription factor activity; actives raise or lower the signal. In a few lines:
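Transient MRTU transfection of HepG2; 24 h compound exposure; TriZol RNA, RT with oligo(dT), PCR, 6-FAM primer extension, HpaI cut, CE. Bidirectional fit vs DMSO.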

The nature of assay [5]: ATG_Oct_MLP_CIS: Attagene CIS-FACTORIAL HepG2 Assay for human Octamer-Binding Transcription Factor (Oct) (AID 2282993). To be noted: HepG2 Attagene cis-factorial Oct reporter, mRNA; actives raise or lower the signal. In a few lines: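 HepG2, transient MRTU transfection, cis promoter elements; 24 h dosing; RT-PCR/CE fluorescence read-out of reporter mRNA; fit both directions vs DMSO.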

Assay [6] deals with Cellular tumor antigen p53 (Homo sapiens) (UniProt P04637). In words: ATG_p53_CIS: Attagene CIS-FACTORIAL HepG2 Assay for human p53 Transcription Factor (AID 2282994). Particulars: HepG2 p53 cis-element reporter, Attagene mRNA; actives raise or lower the signal. In a few lines: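 HepG2, transient MRTU transfection (cis promoter elements, endogenous TFs); 24 h dosing; RNA isolation, RT-PCR, 6-FAM primer extension, HpaI digest, CE fluorescence; bidirectional fit vs DMSO.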

Assay [7] is described as follows: BSK_3C_TissueFactor: BioMAP Diversity Plus: 3C Assay for Tissue Factor Biomarker Activity (AID 2282997). To be noted: BioMAP 3C HUVEC, tissue factor biomarker readout; actives raise or lower the signal. In a few lines:
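Endothelial monolayers (human umbilical vein, primary) are dosed, incubated 24 h, and assayed for Tissue Factor by ELISA; DMSO serves as negative control for bidirectional fitting.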

Assay [8] in a line: BSK_3C_uPAR: BioMAP Diversity Plus: 3C Assay for Urokinase-type plasminogen activator receptor (uPAR) Biomarker Activity (AID 2282998). Particulars: BioMAP 3C HUVEC, uPAR biomarker ELISA; actives raise or lower the signal. In a few lines: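 A multiplexed primary-cell system built on human umbilical vein endothelium was used, with chemical present for 24 h before reading. Cell-surface uPAR was detected by ELISA; signal change in either direction counted against DMSO.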

The nature of assay [9]: BSK_3C_VCAM1: BioMAP Diversity Plus: 3C Assay for Vascular cell adhesion molecule 1 (VCAM1) Biomarker Activity (AID 2282999). To be noted: BioMAP 3C HUVEC, VCAM1 ELISA, cytokine-stimulated; actives raise or lower the signal. In a few lines:
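Human umbilical vein endothelial cells were dosed with compound for 24 h, after which cell-surface VCAM-1 was quantified by ELISA. Bidirectional curve fitting used DMSO as negative control and activity baseline.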

Assay [10] in a line: ATG_NF_kB_CIS: Attagene CIS-FACTORIAL HepG2 Assay for human Nuclear Factor Kappa B (NF-kB) (AID 2282991). To be noted: HepG2 Attagene cis-factorial NF-kB reporter mRNA; actives raise or lower the signal. In a few lines: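 HepG2, transient multi-reporter transfection, cis promoter elements (endogenous TFs). 24 h exposure. Total RNA → RT → PCR → 6-FAM label → HpaI → CE. Gain/loss vs DMSO.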

In general, AC50 refers to the concentration giving half of the maximal activity seen.

“And” between values parts separate entries of the source, which are not always exact repeats. Identical values can stand only once. Some structures have more than one record in an assay (separate samples or runs), and their calls can disagree. The source made the active and inactive calls. Rule for the calls: active = hit-call score of the fitted dose curve at least 0.9, where 1 is the maximum; inactive = score below 0.9.

Cellular tumor antigen p53 (Homo sapiens), sequence (P04637 whole entry, looked up): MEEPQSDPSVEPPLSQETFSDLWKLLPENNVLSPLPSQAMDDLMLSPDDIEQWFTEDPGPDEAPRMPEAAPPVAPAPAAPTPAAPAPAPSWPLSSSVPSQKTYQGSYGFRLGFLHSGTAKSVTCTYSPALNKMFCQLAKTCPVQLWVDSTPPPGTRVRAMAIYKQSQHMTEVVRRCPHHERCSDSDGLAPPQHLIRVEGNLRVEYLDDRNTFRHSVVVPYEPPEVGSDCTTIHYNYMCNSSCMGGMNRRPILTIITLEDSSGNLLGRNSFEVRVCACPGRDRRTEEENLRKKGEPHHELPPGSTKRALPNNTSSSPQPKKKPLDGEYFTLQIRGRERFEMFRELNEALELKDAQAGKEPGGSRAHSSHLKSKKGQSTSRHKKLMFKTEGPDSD
Myc proto-oncogene protein (Homo sapiens), sequence (P01106 whole entry, looked up): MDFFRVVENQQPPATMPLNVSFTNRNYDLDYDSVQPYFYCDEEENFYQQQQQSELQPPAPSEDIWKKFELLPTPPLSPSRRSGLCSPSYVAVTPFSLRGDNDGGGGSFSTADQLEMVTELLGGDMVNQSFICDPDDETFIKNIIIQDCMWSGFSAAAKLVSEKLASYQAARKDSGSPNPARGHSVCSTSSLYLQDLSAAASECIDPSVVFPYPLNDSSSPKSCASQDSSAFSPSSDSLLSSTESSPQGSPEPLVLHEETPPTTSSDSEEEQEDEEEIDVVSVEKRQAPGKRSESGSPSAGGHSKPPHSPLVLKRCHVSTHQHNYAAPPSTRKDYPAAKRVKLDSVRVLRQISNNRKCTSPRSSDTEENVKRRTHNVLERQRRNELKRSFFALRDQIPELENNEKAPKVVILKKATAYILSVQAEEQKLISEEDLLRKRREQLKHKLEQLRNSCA
Nuclear respiratory factor 1 (Homo sapiens), sequence (Q16656 whole entry, looked up): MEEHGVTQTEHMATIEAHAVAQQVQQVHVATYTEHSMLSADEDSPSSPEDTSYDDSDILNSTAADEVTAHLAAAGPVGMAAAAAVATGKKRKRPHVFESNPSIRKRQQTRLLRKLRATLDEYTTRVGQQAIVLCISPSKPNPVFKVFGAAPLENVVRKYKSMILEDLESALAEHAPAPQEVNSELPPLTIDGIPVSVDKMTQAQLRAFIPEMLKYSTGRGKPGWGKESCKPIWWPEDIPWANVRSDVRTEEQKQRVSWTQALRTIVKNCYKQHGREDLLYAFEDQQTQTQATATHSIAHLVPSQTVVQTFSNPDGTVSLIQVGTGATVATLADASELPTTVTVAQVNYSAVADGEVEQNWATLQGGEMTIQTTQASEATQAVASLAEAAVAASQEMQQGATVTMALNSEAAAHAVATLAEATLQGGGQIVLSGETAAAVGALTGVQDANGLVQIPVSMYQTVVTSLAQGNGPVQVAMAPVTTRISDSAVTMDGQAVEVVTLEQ

On to `Nc1ccc(S(=O)(=O)Nc2nccs2)cc1`, for which the molecule was called inactive in assay [1], in assay [2], in assay [3], in assay [4], in assay [5] and in assay [6].
For the molecule `CCCCOc1ccc(N)cc1`, the result in [1], in [2], in assay [3], in [4], in assay [5] and in assay [6] was inactive.
For the molecule `O=C(CC(=O)C(F)(F)C(F)(F)F)C(F)(F)F`, the call in assay [1], in assay [2], in assay [3], in assay [5], in [6] and in assay [7] was inactive. The outcome in assay [8] and in [9] was inactive. Also, the AC50 in assay [4] is 94.6 µM (active) and 109 µM (active); in assay [6] it was 112 µM (active).
In the case of `O=C(OCCOCCOCCOC(=O)c1ccccc1)c1ccccc1`, the result in assay [1], in [2], in [3], in [4], in [5] and in assay [6] was inactive.
For the molecule `CCCCC(CC)COP(=O)(O)OCC(CC)CCCC` (centres undefined), the molecule was called inactive in assay [1], in assay [2], in assay [3], in [5], in [7] and in assay [8]. In assay [9], the outcome was inactive. For the same molecule, the AC50 in assay [4] was 26.6 µM (active).
Consider `O=S(=O)(O)c1ccc2ccccc2c1`, for which the molecule was classed as inactive in assay [1], in [2], in assay [3], in assay [4], in assay [5] and in assay [6].
`CCCCOCCOCCOC(=O)CCCCC(=O)OCCOCCOCCCC`: the call in assay [1], in [2], in assay [3], in assay [4], in [5] and in assay [7] was inactive. For the same molecule, the result in assay [8] and in assay [9] was inactive.
In the case of `FC(F)(F)C(F)(F)C(F)(F)C(F)(F)CCI`, the result in [1], in [2], in assay [3], in assay [4], in assay [5] and in [6] was inactive. For the same molecule, the result in assay [7], in assay [8] and in assay [9] was inactive. In [4], the AC50 is 79.7 µM (active).
Take `C=CC/C=C/C/C=C/C/C=C/C`: the result in assay [1], in assay [2], in assay [3], in assay [4], in assay [5] and in [6] was inactive. For the same molecule, the outcome in [7], in [8] and in assay [9] was inactive.
Take `OCC(F)(F)C(F)(F)C(F)(F)C(F)(F)C(F)(F)C(F)(F)F`: the molecule was called inactive in assay [1], in assay [2], in assay [3], in assay [5], in assay [7] and in assay [8]. In assay [9], the outcome was inactive. Moreover, the AC50 in [4] is 225 µM (active); in assay [6] it was 257 µM (active).
Take `FC(F)(F)C(F)(F)C(F)(F)C(F)(F)C(F)(F)C(F)(F)CC1CO1` (centres undefined): the molecule was called inactive in [1], in [2], in assay [3], in [4], in [5] and in assay [6]. Besides, the result in [7], in assay [8] and in assay [9] was inactive.
Take `CCCCCCCCCCCCCCCC[N+](C)(C)Cc1ccccc1`: the outcome in [1], in assay [2], in assay [4], in assay [5] and in [6] was inactive. For the same molecule, the AC50 in assay [3] was 25.1 µM (active); in [7], 20 µM (active); in assay [8], 20 µM (active); in assay [9], 8.49 µM (active).
On to `CC(C)c1ccccc1N`, for which the result in assay [1], in [2], in assay [10], in assay [4], in assay [5] and in [6] was inactive.
Consider `OC[C@@H](O)[C@@H](O)[C@H](O)[C@@H](O)CO`, for which the molecule was classed as inactive in assay [1], in assay [2], in assay [3], in assay [4], in assay [5] and in assay [6].
`CC(C)(C)c1ccc(OC2CCCCC2O)cc1` (centres undefined): the result in [1], in [2], in assay [3], in [5] and in assay [6] was inactive. For the same molecule, the AC50 in assay [4] was 20.5 µM (active).
On to `COC(=O)C1CCC(C(=O)OC)CC1` (centres undefined), for which the outcome in assay [1], in assay [2], in assay [10], in assay [4], in assay [5] and in assay [6] was inactive. Moreover, the AC50 in assay [4] was 163 µM (active).
As to `O=C(O)C(F)(OC(F)(F)C(F)(OC(F)(F)C(F)(F)C(F)(F)F)C(F)(F)F)C(F)(F)F` (centres undefined), the molecule was classed as inactive in assay [1], in [2], in assay [3], in [10], in assay [4] and in assay [5]. Also, the call in assay [6], in assay [7], in [8] and in assay [9] was inactive.
For `C#C[C@]1(O)CC[C@H]2[C@@H]3CCc4cc(OC)ccc4[C@H]3CC[C@@]21C`, the result in assay [1], in [2], in assay [3], in [5], in [6] and in assay [7] was inactive. The result in assay [8] and in assay [9] was inactive. Moreover, the AC50 in assay [4] was 18 µM (active).
`C(=C(c1ccccc1)c1ccccc1)c1ccccc1`: the result in [1], in [2], in assay [3], in [5] and in [6] was inactive. Moreover, the AC50 in assay [4] is 25.2 µM (active).
For `Nc1ccc(Oc2cccc(Oc3ccc(N)cc3)c2)cc1`, the AC50 in assay [1] is 76.4 µM (active); in assay [2], 166 µM (active); in assay [4] it was 26.5 µM (active); in assay [5] it was 24.9 µM (active); in assay [6], 26.7 µM (active). Moreover, the molecule was called inactive in assay [10].
`C=CC(=O)OCC(F)(F)C(F)(F)C(F)(F)C(F)(F)COC(=O)C=C`: the molecule was called inactive in [1]. For the same molecule, the AC50 in assay [2] is 50 µM (active); in assay [3] it was 65.2 µM (active); in [4] it was 12.8 µM (active); in assay [5] it was 21.5 µM (active); in [6], 79.4 µM (active); in [7], 24.9 µM (active) and 35.5 µM (active). The AC50 in assay [8] was 22.9 µM (active) and 28.2 µM (active); in [9] it was 26.7 µM (active) and 21.6 µM (active).
In the case of `O=C(O)C(F)(F)C(F)(F)C(F)F`, the molecule was called inactive in assay [1], in assay [2], in assay [3], in assay [4], in assay [5] and in [6]. Also, the outcome in [7], in assay [8] and in assay [9] was inactive.
With `C=CC(=O)OCC(F)(F)C(F)(F)C(F)(F)C(F)(F)C(F)(F)C(F)(F)C(F)(F)F`, the molecule was called inactive in assay [1], in assay [2], in [3], in [10], in [5] and in assay [6]. For the same molecule, the result in assay [7], in assay [8] and in assay [9] was inactive. Further, the AC50 in assay [4] was 50 µM (active).
Consider `CC(CCl)OP(=O)(OC(C)CCl)OC(C)CCl` (centres undefined), for which the molecule was called inactive in assay [1], in assay [2], in assay [3], in assay [10], in assay [4] and in assay [5]. In addition, the call in [6], in assay [7], in assay [8] and in assay [9] was inactive.
On to `O=P(O)(O)OCCC(F)(F)C(F)(F)C(F)(F)C(F)(F)C(F)(F)C(F)(F)F`, for which the call in assay [1], in assay [2], in [3], in assay [4], in assay [5] and in [6] was inactive. The result in assay [7], in assay [8] and in [9] was inactive.

The values are drawn from PubChem BioAssay (EPA / NIEHS).
